Data taken from PubChem BioAssay (EPA / NIEHS).
The source made the active and inactive calls. Rule for the calls: active = hit-call score of the fitted dose curve at least 0.9, where 1 is the maximum; inactive = score below 0.9.

Tests used:
[1] = APR_HepG2_NuclearSize_72hr: Apredica 72-hour HepG2 Assay for Nuclear Size (AID 2282925); details: high-content imaging, actives raise or lower the signal
Procedure, shortened: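 Read-out: nuclear diameter from Hoechst 33342 images (ArrayScan, 20x, six fields/well), via cell-cycle image analysis. HepG2 were dosed 0.39–200 uM for 72 hr in 0.5% DMSO. Bidirectional fit relative to DMSO.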

[2] = ATG_CRE_CIS: Attagene CIS-FACTORIAL HepG2 Assay for human cAMP Responsive Element (CRE) binding protein 3 (AID 2282926); details: HepG2 CRE cis-reporter, Attagene multiplexed mRNA; actives raise or lower the signal
Procedure, shortened: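 Liver-derived HepG2, transfected with a CRE-containing reporter panel, exposed 24 h; transcript levels sized and quantified by capillary electrophoresis of labelled amplicons; signal changes either way referenced to vehicle.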

[3] = target: CCAAT/enhancer-binding protein beta (Homo sapiens) (UniProt P17676); experiment: ATG_C_EBP_CIS: Attagene CIS-FACTORIAL HepG2 Assay for human CCAAT/Enhancer Binding Protein (C/EBP) beta (AID 2282927); details: HepG2 Attagene cis-factorial transcription factor reporter; actives raise or lower the signal
CCAAT/enhancer-binding protein beta (Homo sapiens), sequence (P17676 whole entry, looked up): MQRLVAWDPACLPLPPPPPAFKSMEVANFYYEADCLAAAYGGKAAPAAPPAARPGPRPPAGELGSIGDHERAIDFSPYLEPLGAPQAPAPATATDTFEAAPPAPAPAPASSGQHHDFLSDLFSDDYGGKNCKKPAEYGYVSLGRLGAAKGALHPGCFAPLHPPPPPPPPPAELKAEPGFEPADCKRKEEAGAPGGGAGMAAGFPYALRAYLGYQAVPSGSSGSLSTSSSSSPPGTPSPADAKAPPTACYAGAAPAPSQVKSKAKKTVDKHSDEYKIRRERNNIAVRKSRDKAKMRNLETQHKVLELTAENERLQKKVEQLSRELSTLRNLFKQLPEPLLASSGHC
Procedure, shortened: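 HepG2, transient MRTU transfection, 24 h treatment. RT-PCR plus CE fluorescence; DMSO negative control, bidirectional fit.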

[4] = ATG_CMV_CIS: Attagene CIS-FACTORIAL HepG2 Assay for human CMV (Internal Marker) (AID 2282928); details: HepG2 CMV promoter reporter, transcription factor profiling; actives raise or lower the signal;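 note: endpoint acts as a background internal control marker rather than a target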
Procedure, shortened: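 Bidirectional fits against DMSO are applied to reporter mRNA, read by RT-PCR with capillary electrophoresis, from HepG2 cells exposed 24 h. The endpoint serves as an internal CMV background marker within the cis-factorial reporter panel.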

[5] = ATG_DR4_LXR_CIS: Attagene CIS-FACTORIAL HepG2 Assay for human Liver X Receptor (LXR), DR4 submotif (AID 2282929); details: HepG2 Attagene DR4 cis-reporter, mRNA transcription; actives raise or lower the signal
Procedure, shortened: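 Readout: reporter transcript fluorescence after RT-PCR and capillary electrophoresis, fitted bidirectionally against DMSO controls. Human HepG2 liver cells carried transiently transfected multiplexed reporter constructs; endogenous transcription factor activity measured 24 h post-dosing.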

[6] = target: Aryl hydrocarbon receptor (Homo sapiens) (UniProt P35869); experiment: ATG_Ahr_CIS: Attagene CIS-FACTORIAL HepG2 Assay for human Aryl Hydrocarbon Receptor (Ahr) (AID 2282930); details: HepG2 AhR cis-factorial reporter transcription; actives raise or lower the signal
Aryl hydrocarbon receptor (Homo sapiens), sequence (P35869 whole entry, looked up): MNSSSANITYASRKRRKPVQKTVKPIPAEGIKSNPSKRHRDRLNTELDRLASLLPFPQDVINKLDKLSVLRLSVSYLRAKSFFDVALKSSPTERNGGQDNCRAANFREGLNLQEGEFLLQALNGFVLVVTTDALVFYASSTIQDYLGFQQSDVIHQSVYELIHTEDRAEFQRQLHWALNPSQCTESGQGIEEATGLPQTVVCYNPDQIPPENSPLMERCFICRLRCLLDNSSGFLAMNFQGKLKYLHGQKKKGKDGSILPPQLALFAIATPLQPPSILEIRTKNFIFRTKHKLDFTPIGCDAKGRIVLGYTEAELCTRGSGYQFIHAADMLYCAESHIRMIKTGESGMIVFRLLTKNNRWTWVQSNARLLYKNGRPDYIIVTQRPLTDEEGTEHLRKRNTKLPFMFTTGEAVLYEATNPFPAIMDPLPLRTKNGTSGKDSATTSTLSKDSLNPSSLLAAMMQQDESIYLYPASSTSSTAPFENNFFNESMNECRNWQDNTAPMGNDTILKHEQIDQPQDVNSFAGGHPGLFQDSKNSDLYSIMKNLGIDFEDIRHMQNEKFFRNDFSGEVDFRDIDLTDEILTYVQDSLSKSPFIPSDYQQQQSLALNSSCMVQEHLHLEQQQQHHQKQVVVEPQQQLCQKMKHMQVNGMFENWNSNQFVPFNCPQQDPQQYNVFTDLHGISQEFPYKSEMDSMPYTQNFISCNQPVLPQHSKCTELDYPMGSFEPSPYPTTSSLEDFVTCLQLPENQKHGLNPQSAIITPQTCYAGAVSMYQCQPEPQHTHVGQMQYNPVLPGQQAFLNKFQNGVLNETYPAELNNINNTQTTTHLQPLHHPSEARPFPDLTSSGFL
Procedure, shortened: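 Endogenous factor activity is tracked through cis-promoter reporter units transfected into HepG2 cells. Transcript levels at 24 h are read by fluorescent RT-PCR and capillary electrophoresis, with activity in either direction scored relative to DMSO.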

[7] = ATG_AP_1_CIS: Attagene CIS-FACTORIAL HepG2 Assay for human Activator Protein 1 (AP-1) (AID 2282931); details: HepG2 Attagene cis-factorial AP-1 reporter mRNA; actives raise or lower the signal
Procedure, shortened: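 Reporter transcripts were measured 24 h after dosing by RT-PCR and capillary electrophoresis of fluorescent fragments. Cells: HepG2 carrying transfected cis-regulated reporter constructs reading endogenous factor activity. Gain or loss fitted against DMSO.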

[8] = ATG_AP_2_CIS: Attagene CIS-FACTORIAL HepG2 Assay for human Activator Protein 2 (AP-2) (AID 2282932); details: HepG2 AP-2 cis-reporter, Attagene transcription factor profiling; actives raise or lower the signal
Procedure, shortened: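 Liver-derived HepG2 line, cis-reporter system measuring endogenous factors; 24 h dosing; reporter mRNA detected by fluorescent RT-PCR and capillary electrophoresis.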

[9] = ATG_BRE_CIS: Attagene CIS-FACTORIAL HepG2 Assay for human Bone Morphogenetic Protein (BMP) Response Element (BRE) (AID 2282933); details: HepG2 BMP response element reporter, Attagene transcription factor profiling; actives raise or lower the signal
Procedure, shortened: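 HepG2 cells transiently transfected with multiplexed cis-element reporter units were dosed with chemical for 24 h. Reporter mRNA was measured by RT-PCR with fluorescent labelling, HpaI digestion and capillary electrophoresis; bidirectional fitting relative to DMSO.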

[10] = target: Retinoic acid receptor alpha (Homo sapiens) (UniProt P10276); experiment: ATG_DR5_RAR_CIS: Attagene CIS-FACTORIAL HepG2 Assay for human Retinoic Acid Receptor Alpha (RARE), DR5 submotif (AID 2282934); details: HepG2 Attagene cis-factorial RARE DR5 reporter, mRNA; actives raise or lower the signal
Retinoic acid receptor alpha (Homo sapiens), sequence (P10276 whole entry, looked up): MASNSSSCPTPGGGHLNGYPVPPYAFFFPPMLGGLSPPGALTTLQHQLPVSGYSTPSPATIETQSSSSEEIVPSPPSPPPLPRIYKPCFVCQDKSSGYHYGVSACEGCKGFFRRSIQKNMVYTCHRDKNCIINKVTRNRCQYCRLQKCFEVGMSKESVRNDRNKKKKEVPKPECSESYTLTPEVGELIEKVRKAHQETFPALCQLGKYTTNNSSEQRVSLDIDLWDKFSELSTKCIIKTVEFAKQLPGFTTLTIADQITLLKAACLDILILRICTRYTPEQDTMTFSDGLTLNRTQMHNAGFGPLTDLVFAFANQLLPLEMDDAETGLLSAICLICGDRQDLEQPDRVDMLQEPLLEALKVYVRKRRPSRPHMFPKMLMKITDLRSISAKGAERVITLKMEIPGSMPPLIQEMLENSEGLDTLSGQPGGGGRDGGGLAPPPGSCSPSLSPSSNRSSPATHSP
Procedure, shortened: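 After 24 h of chemical exposure, transiently transfected HepG2 cells were lysed for total RNA; the DR5-regulated reporter transcript was quantified via RT-PCR and capillary electrophoresis, with activity fitted bidirectionally against DMSO.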

[11] = target: Transcription factor E2F1 (Homo sapiens) (UniProt Q01094); experiment: ATG_E2F_CIS: Attagene CIS-FACTORIAL HepG2 Assay for human E2F Transcription Factor 1 (AID 2282935); details: HepG2 Attagene cis-reporter, E2F reporter RNA transcripts; actives raise or lower the signal
Transcription factor E2F1 (Homo sapiens), sequence (Q01094 whole entry, looked up): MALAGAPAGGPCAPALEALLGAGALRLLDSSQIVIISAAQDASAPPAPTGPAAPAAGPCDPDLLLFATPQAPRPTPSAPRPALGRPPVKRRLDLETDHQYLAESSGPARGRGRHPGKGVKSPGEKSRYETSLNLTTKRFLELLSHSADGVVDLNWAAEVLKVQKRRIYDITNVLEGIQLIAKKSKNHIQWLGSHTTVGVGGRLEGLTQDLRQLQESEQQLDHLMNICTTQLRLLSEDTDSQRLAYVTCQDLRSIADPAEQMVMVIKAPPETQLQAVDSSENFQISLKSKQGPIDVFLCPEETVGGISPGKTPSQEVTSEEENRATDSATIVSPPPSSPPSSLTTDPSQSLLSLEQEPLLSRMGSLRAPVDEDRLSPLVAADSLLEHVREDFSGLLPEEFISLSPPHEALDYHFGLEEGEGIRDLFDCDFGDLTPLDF
Procedure, shortened: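 Liver-derived HepG2 cells expressing transfected promoter-driven reporter units received test chemical for 24 hours. Signal gains or losses were fitted bidirectionally against DMSO.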

[12] = ATG_E_Box_CIS: Attagene CIS-FACTORIAL HepG2 Assay for human Enhancer Box (E-box) (AID 2282936); details: HepG2 E-box cis-reporter transcription, actives raise or lower the signal
Procedure, shortened: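 In this cell-based setup, HepG2 cells bearing transfected promoter-driven reporter units were exposed to chemicals for 24 h; reporter transcripts were amplified, 6-FAM-labelled, cut with HpaI and sized by capillary electrophoresis.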

[13] = ATG_M_61_CIS: Attagene CIS-FACTORIAL HepG2 Assay for M61 Transcription Factor (Internal Marker) (AID 2282937); details: HepG2 Attagene CIS-FACTORIAL M61 internal marker reporter; actives raise or lower the signal
Procedure, shortened: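 Readout: fluorescent reporter mRNA fragments resolved by capillary electrophoresis after RT-PCR. Transiently transfected human HepG2 cells carried MRTU constructs reporting endogenous TF activity; 24 h chemical exposure; gain or loss of signal fitted relative to DMSO.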

[14] = ATG_EGR_CIS: Attagene CIS-FACTORIAL HepG2 Assay for human Early Growth Response 1 (EGR1) (AID 2282938); details: HepG2 Attagene CIS-FACTORIAL EGR reporter mRNA; actives raise or lower the signal
Procedure, shortened: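 Read-out: fluorescent reporter-mRNA fragments resolved by capillary electrophoresis after RT-PCR, 24 h post-dose in transiently transfected HepG2. Endogenous transcription-factor activity reported via cis-element-regulated reporter units; gain or loss fitted relative to DMSO.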

[15] = ATG_M_19_CIS: Attagene CIS-FACTORIAL HepG2 Assay for M19 Transcription Factor (Internal Marker) (AID 2282939); details: HepG2 Attagene CIS-FACTORIAL M19 internal marker reporter; actives raise or lower the signal
Procedure, shortened: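 HepG2 cells transiently transfected with cis-regulated multiple reporter transcription units were dosed for 24 h; reporter mRNA was quantified by RT-PCR, 6-FAM primer-extension labelling, HpaI digestion and capillary electrophoresis, with bidirectional fitting against DMSO baseline.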

[16] = ATG_ERE_CIS: Attagene CIS-FACTORIAL HepG2 Assay for Estrogen Response Element (ERE) (AID 2282940); details: HepG2 ERE cis-reporter, Attagene RNA transcript; actives raise or lower the signal
Procedure, shortened: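 HepG2 cells transiently transfected with cis-promoter-driven multiplexed reporter transcription units report endogenous TF activity. After 24 h compound exposure, reporter mRNA is quantified by RT-PCR with capillary electrophoresis fluorescence; bidirectional fitting versus DMSO baseline.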

[17] = ATG_Ets_CIS: Attagene CIS-FACTORIAL HepG2 Assay for human Erythroblast Transformation Specific (ETS) (AID 2282941); details: HepG2 ETS cis-reporter transcription, actives raise or lower the signal
Procedure, shortened: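 Endogenous transcription factor activity read as reporter mRNA via RT-PCR and capillary electrophoresis, with gain or loss fitted bidirectionally against DMSO. Human HepG2 liver cells, transiently transfected CIS reporter constructs, 24 h exposure.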

[18] = target: Hepatocyte nuclear factor 3-beta (Homo sapiens) (UniProt Q9Y261); experiment: ATG_FoxA2_CIS: Attagene CIS-FACTORIAL HepG2 Assay for human Forkhead box A2 (FOXA2) (AID 2282942); details: HepG2 cis-reporter transcription factor activity, 24 h; actives raise or lower the signal
Hepatocyte nuclear factor 3-beta (Homo sapiens), sequence (Q9Y261 whole entry, looked up): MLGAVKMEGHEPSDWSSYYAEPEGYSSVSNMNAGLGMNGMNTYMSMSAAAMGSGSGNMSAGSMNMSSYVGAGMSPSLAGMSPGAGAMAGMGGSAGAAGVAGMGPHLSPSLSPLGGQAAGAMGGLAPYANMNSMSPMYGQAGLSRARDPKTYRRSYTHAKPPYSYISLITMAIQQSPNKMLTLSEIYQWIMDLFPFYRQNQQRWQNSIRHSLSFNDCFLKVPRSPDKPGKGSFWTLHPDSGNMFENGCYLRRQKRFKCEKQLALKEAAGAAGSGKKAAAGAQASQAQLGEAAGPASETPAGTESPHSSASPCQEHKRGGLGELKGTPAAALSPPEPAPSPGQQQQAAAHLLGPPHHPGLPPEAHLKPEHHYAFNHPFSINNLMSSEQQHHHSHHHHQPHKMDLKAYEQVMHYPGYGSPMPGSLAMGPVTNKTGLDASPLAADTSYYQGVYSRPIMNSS
Procedure, shortened: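 Readout: fluorescent reporter transcripts resolved by capillary electrophoresis after RT-PCR. Transiently transfected HepG2, 24 h compound exposure, endogenous TF activity at cis promoter elements. Gain or loss of signal fitted relative to DMSO.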

[19] = ATG_FoxO_CIS: Attagene CIS-FACTORIAL HepG2 Assay for human Forkhead box O (FoxO) (AID 2282943); details: HepG2 Attagene cis-reporter, FoxO element, mRNA; actives raise or lower the signal
Procedure, shortened: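 Transfected HepG2 reporter cells exposed to test chemical for 24 h; reporter RNA measured by reverse transcription, PCR and fluorescent capillary electrophoresis; curves fitted for increases and decreases against DMSO.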

[20] = ATG_GATA_CIS: Attagene CIS-FACTORIAL HepG2 Assay for human GATA Binding Protein (AID 2282944); details: HepG2 GATA cis-element reporter, Attagene multiplex mRNA; actives raise or lower the signal
Procedure, shortened: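 HepG2 cells transiently transfected with multiplexed cis-element reporter units reflecting endogenous transcription factor activity; reporter mRNA measured after 24 h dosing by RT-PCR, 6-FAM labeling, HpaI digestion and capillary electrophoresis. Bidirectional fitting versus DMSO baseline.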

Measured: AC50

O=C(N[C@@H](Cc1ccccc1)[C@@H](O)C(=O)N1C[C@@H](O)[C@@H](O)C1)c1cc2cc(Cl)ccc2[nH]1
active: [5] 60.5 µM | [7] 159 µM | [8] 155 µM | [12] 165 µM
inactive: all other assays above

OC[C@@H](O)[C@@H](O)[C@H](O)[C@H](O)CO
inactive: all assays above

Cc1ccc(C)c(C)c1
not listed: [18]
inactive: all other assays above

O=c1c(O)c(-c2ccc(O)c(O)c2)oc2cc(O)cc(O)c12
active: [4] 26.5 µM | [6] 5.8 µM | [7] 100 µM | [16] 25.8 µM
inactive: all other assays above

NC(=O)Cn1c(=O)cc(CCN2CCN(c3nccc4sccc34)CC2)c2ccc(F)cc21
active: [4] 100 µM
not listed: [10]
inactive: all other assays above

COc1cccc2c1C(=O)c1c(O)c3c(c(O)c1C2=O)C[C@@](O)(C(=O)CO)C[C@@H]3O[C@H]1C[C@H](N)[C@H](O)[C@H](C)O1
active: [4] 1.19 µM | [5] 0.957 µM | [7] 2.15 µM | [8] 3.75 µM | [12] 1.85 µM | [14] 2.04 µM | [19] 0.543 µM
not listed: [18]
inactive: all other assays above

CCCCCCCC=O
not listed: [10]
inactive: all other assays above

CCCCCCCCCCO
active: [2] 183 µM
inactive: all other assays above

CNCc1cc(F)ccc1Oc1ccc(Cl)c(Cl)c1
active: [1] 103 µM
inactive: all other assays above

COCCOC[C@H](CC1(C(=O)NC2CCC(C(=O)O)CC2)CCCC1)C(=O)Oc1ccc2c(c1)CCC2 (stereo not given in full)
not listed: [18]
inactive: all other assays above

Clc1cc(Cl)c(Cl)cc1Cl
not listed: [18]
inactive: all other assays above

CCCCCCCCCCC
not listed: [3]
inactive: all other assays above

CCCCN(CCCC)CCCC
not listed: [10]
inactive: all other assays above

Cc1cc(=O)[nH]c(=S)[nH]1
not listed: [10] | [18]
inactive: all other assays above
